From PubChem BioAssay
Active and inactive are the calls of the source.

Key:
[1] = compounds binding Alexa647 anti-His antibody – biochemical, small-molecule microarray, 635 nm fluorescence, artefact control for SMM control protein annotation, primary screen (AID 1128); conditions: higher = more signal;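 further: score merges feature fluorescence with signal-to-noise for each printed compound spot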
[2] = system: Human papillomavirus type 1a E7 protein (residues 1-88); assay: HPV1a E7 small-molecule binders, primary screen, biochemical, small-molecule microarray, residues 1-88, 635 nm (AID 1129); conditions: small-molecule microarray binding, fluorescence 635 nm; higher = more signal
[3] = target: Focal adhesion kinase 1 (Homo sapiens) (UniProt Q05397); assay: PTK2 protein binding on printed compound slides – biochemical, small-molecule microarray, 635/667 nm fluorescence, BSA, DTT, primary screen (AID 1130); conditions: 635 nm fluorescence, higher = more signal;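 further: composite of spot emission at 667 nm and signal to noise over triplicate slides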
Focal adhesion kinase 1 (Homo sapiens), sequence (Q05397 whole entry, looked up): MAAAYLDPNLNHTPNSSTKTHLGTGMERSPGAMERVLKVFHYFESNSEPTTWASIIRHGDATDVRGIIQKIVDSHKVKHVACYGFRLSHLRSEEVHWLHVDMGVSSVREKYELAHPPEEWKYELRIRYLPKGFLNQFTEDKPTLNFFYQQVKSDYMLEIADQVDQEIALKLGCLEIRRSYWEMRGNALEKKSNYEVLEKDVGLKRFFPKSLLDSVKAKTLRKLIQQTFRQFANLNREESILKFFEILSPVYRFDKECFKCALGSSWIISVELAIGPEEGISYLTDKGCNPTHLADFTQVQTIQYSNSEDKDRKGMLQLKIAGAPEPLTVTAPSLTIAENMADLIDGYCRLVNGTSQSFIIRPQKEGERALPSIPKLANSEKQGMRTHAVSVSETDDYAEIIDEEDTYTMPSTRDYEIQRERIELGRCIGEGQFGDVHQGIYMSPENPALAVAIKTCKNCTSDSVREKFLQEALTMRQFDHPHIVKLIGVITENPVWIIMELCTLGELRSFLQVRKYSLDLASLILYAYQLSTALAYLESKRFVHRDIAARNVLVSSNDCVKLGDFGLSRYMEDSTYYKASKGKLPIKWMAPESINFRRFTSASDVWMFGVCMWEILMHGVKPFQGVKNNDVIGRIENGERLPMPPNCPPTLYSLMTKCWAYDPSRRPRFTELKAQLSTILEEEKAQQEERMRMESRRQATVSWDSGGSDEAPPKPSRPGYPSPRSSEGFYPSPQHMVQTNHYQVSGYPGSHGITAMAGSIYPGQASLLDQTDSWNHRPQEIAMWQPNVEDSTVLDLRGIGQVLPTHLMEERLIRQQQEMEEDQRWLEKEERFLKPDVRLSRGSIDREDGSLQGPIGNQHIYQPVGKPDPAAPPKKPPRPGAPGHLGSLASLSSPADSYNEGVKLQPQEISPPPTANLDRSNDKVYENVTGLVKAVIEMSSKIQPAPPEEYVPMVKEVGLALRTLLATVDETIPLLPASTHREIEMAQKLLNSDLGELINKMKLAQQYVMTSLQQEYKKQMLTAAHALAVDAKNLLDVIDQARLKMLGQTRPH

[4] = system: Fibrinogen (Alexa647-labelled); assay: Alexa647-fibrinogen binding to printed small molecules – biochemical, small-molecule microarray, 635/667 nm fluorescence, artefact control for SMM control-protein annotation, profiling panel (AID 1131); conditions: fibrinogen-A647 binding fluorescence, higher = more signal;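 further: z-score merges 667 nm fluorescence with per-spot signal-to-noise over triplicate slides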
[5] = target: Follistatin (Homo sapiens) (UniProt P19883); assay: FST protein binding to printed compounds – biochemical, small-molecule microarray, 635/667 nm fluorescence, primary screen (AID 1132); conditions: 635 nm fluorescence, higher = more signal
Follistatin (Homo sapiens), sequence (P19883 whole entry, looked up): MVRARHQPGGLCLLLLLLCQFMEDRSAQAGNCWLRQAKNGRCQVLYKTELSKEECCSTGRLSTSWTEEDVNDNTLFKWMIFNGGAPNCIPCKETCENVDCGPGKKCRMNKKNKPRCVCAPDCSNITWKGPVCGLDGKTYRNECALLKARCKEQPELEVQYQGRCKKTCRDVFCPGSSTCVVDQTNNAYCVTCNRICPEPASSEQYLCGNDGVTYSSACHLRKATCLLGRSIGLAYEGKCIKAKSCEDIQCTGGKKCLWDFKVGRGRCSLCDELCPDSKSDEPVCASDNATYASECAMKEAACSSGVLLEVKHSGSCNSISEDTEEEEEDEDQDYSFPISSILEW

[6] = target: Fibroblast growth factor 2 (Homo sapiens) (UniProt P09038); assay: basic fibroblast growth factor binding to printed compounds – biochemical, small-molecule microarray, 635/667 nm fluorescence, primary screen (AID 1133); conditions: FGF2, fluorescence 635/667, higher = more signal
Fibroblast growth factor 2 (Homo sapiens), sequence (P09038 whole entry, looked up): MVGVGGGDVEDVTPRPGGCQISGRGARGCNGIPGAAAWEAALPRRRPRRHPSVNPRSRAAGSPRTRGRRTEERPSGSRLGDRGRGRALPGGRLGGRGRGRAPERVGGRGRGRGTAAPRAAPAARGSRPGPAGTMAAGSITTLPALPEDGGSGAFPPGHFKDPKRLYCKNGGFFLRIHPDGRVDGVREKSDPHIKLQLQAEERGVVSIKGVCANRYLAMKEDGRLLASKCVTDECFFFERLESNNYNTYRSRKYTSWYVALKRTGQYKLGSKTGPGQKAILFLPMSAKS

[7] = JC-1 mitochondrial potential readout, lung cancer cells – cell-based, A549, JC-1 fluorescence, basal, 24 h, 100 nL, profiling panel (AID 1138); conditions: higher = more signal;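 further: A549 lung adenocarcinoma cells under basal conditions with no added stimulus; test concentration not given here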
Lefty1 = Lefty1 protein binding to printed compounds – biochemical, small-molecule microarray, 635/667 nm fluorescence, primary screen (AID 1139); conditions: fluorescence 635/667, higher = more signal
[8] = system: wheat germ agglutinin (Triticum aestivum), Alexa647-labelled; assay: Alexa647-WGA lectin binding to printed small molecules – biochemical, small-molecule microarray, 635/667 nm fluorescence, artefact control for SMM control-protein annotation, profiling panel (AID 1140); conditions: WGA-A647 binding, 635 nm fluorescence, higher = more signal;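 further: score merges 667 nm feature emission with signal to noise over triplicate slides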
[9] = target: Luciferin 4-monooxygenase (Photinus pyralis) (UniProt P08659); assay: inhibition of purified Photinus pyralis luciferase – biochemical, luminescence, purified enzyme, 2006 set, primary screen (AID 1141); conditions: purified firefly luciferase, SteadyGlo luminescence, 30 min; higher = more signal, called active from +8 up or from −8 down;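 further: cell-free assay with purified firefly luciferase at 100 ng per well in PBS; test concentration not given here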
Luciferin 4-monooxygenase (Photinus pyralis), sequence (P08659 whole entry, looked up): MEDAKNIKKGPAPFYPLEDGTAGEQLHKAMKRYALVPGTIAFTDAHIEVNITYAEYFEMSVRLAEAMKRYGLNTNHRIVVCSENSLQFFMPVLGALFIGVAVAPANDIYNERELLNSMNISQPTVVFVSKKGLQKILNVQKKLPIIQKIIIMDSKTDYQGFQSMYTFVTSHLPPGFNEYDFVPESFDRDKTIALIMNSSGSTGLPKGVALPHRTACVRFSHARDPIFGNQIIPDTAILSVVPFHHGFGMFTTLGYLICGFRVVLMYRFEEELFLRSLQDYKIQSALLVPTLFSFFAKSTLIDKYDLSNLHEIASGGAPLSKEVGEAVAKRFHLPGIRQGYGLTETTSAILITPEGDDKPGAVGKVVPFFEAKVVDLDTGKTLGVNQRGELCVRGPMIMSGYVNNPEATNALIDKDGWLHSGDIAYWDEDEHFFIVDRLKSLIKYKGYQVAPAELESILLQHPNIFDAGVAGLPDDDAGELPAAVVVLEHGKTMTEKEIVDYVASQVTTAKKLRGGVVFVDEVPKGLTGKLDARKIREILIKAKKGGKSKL

| SMILES | composite z-score [1] | composite z-score [2] | composite z-score [3] | composite z-score [4] | composite z-score [5] | composite z-score [6] | z-score [7] | composite z-score (Lefty1) | composite z-score [8] | z-score [9] |
| --- | --- | --- | --- | --- | --- | --- | --- | --- | --- | --- |
| CCCC1(C(=O)OC)C=C2C(=C(c3ccccc3)C(=O)C2C)CN1 (stereo not given) | 0.295 | 0.412 | 0.198 | 0.453 | 0.13 | -0.299 | 1.63 | 0.0496 | 0.858 | 1.11 (inactive) |
| COCCCNC(=O)[C@@]1(Cc2ccccc2)N=C(c2ccc(OCCCO)cc2)O[C@H]1c1ccccc1CN=[N+]=[N-] | 2.82 | 1.17 | 0.944 | 0.913 | 1.3 | 0.122 | 1.99 | 0.872 | 1.18 | -0.781 (inactive) |
| COCC(=C=CC[C@@H](O)c1ccc(OCCO)cc1)C[C@@H](O)c1ccccn1 | 2.32 | -0.14 | 0.359 | 0.792 | 0.979 | 0.249 | 0.0965 | 0.517 | 0.643 | -0.501 (inactive) |
| CCOC(=O)C1=C[C@@H](C(C)C)N(S(=O)(=O)c2ccc(C)cc2)[C@H]1c1ccccc1F | 0.654 | 1.2 | -0.0031 | 1.02 | 0.96 | 0.307 | 2.33 | 0.187 | 0.927 | 1.82 (inactive) |
| CO[C@H]1O[C@H](CO)[C@@H](OC(=O)Nc2ccc(Oc3ccccc3)cc2)[C@H](OC(=O)Nc2ccc3c(c2)OCO3)[C@@H]1OC(=O)Nc1ccc2c(c1)OCO2 | 1.83 | 1.24 | 0.653 | 0.85 | 1.28 | 1.2 | -0.216 | 0.423 | 0.779 | -5.16 (inactive) |
| CCOC(=O)C[C@H]1[C@H](OC(=O)c2cc3ccccc3oc2=O)[C@@H](NC(=O)CC(C)C)c2cc(OCCCO)ccc2N1C(=O)c1ccccc1 | 0.615 | 0.926 | 0.399 | 0.595 | 0.478 | 0.427 | -0.399 | 0.696 | 0.634 | -0.291 (inactive) |
| CN1C(=O)C2C=CC(C(O)c3c(F)cccc3Cl)N(NC(=O)OC(C)(C)C)C2C1=O (stereo not given) | 1.11 | 1.09 | 0.427 | 1.01 | 0.453 | -0.174 | 0.584 | -0.242 | 0.634 | 0.682 (inactive) |
| O=C1NC(=O)C2C1C=CC(C(O)c1ccc(-c3ccccc3)s1)N2Nc1ccc(Cl)cc1Cl (stereo not given) | 0.752 | 1.11 | 1.06 | 0.934 | 0.833 | -0.91 | -0.536 | 0.127 | 0.865 | -0.289 (inactive) |
| COC(=O)C(CC#Cc1ccc2c(c1)[C@]1(C(=O)N2)[C@H](c2ccccc2OCCO)N2[C@H](c3ccccc3)[C@H](c3ccccc3)OC(=O)[C@H]2[C@@H]1C(=O)O)C(=O)OC | 1.94 | 1.16 | 0.411 | 0.765 | 0.206 | 0.36 | 0.621 | 0.284 | 0.702 | -2.37 (inactive) |
| CC1CC/C=C\[C@H]2OC34C=CCN(Cn5nnc6ccccc65)C(=O)[C@H]3N(CCCCCO)C(=O)[C@@H]4C2C(=O)O1 (stereo not given in full) | 0.429 | -1.48 | -0.281 | -2.26 | -1.16 | -1.69 | 0.114 | -0.425 | 1.24 | 0.932 (inactive) |
| CC(c1ccccc1)C(O)C1C=CC2C(=O)N(C)C(=O)C2N1NC(=O)OC(C)(C)C (stereo not given) | 0.79 | 1.21 | 0.235 | 1.03 | 0.696 | 0.0621 | -0.422 | -0.271 | 0.939 | -0.934 (inactive) |
| C=CCN1Cc2ccccc2[C@@H]2OC(c3ccc(OCCCO)cc3)=N[C@]2(CCS(=O)(=O)c2ccccc2)C1=O | 1.56 | 1.2 | 0.772 | 0.811 | 1.4 | 1.78 | 1.37 | 0.602 | 0.393 | -2.38 (inactive) |
| Cc1ccc(/C=C/C=O)cc1 | -0.0082 | -0.872 | -0.0083 | 0.698 | -0.186 | -0.245 | 0.843 | -0.709 | 0.0368 | -1.19 (inactive) |
| COc1ccc([Si](C)(C)[C@@H]2[C@@H](CC(=O)N3CCC[C@H]3CO)O[C@]3(C(=O)N(Cc4cccc(I)c4)c4ccccc43)[C@H]2C)cc1 | 2.04 | 0.781 | -0.204 | 0.591 | 1.39 | 1.76 | -0.77 | 1.64 | 0.481 | -0.368 (inactive) |
| CC(CO)N1C(=O)[C@@H]2C3C(=O)OCCC/C=C\[C@H]3OC23C=CCN(CCN2CCOCC2)C(=O)[C@@H]13 (stereo not given in full) | 0.537 | -0.624 | -0.181 | -1.1 | 0.205 | 0.186 | 1.08 | 0.376 | -0.169 | -0.523 (inactive) |
| NC(=O)N1C(=O)C2C(C1=O)C1C=C(CCCO)C2C(C2CC2)N1Cc1cc2c(cc1Br)OCO2 (stereo not given) | 1.06 | -1.06 | 0.164 | 0.928 | 0.246 | -0.407 | 0.158 | 0.969 | 0.847 | -1.13 (inactive) |
| CO[C@H]1O[C@H](CO)[C@@H](OC(=O)Nc2ccc(Br)cc2)[C@@H]2OC(=O)[C@H](Cc3cccc(Br)c3)C/C=C/C[C@@H](Cc3cccc(Br)c3)C(=O)O[C@@H]12 | 0.144 | -0.122 | 0.2 | -0.538 | 0.585 | 0.268 | 1.37 | 0.647 | 0.616 | 0.671 (inactive) |

| SMILES | composite z-score [1] | composite z-score [2] | composite z-score [3] | composite z-score [4] | composite z-score [5] | composite z-score [6] | z-score [7] | composite z-score (Lefty1) | composite z-score [8] | z-score [9] |
| --- | --- | --- | --- | --- | --- | --- | --- | --- | --- | --- |
| O=C(NC1CC1)[C@@H]1c2ccccc2C(=O)N(C2Cc3ccccc3C2)[C@H]1c1ccc(CO)cc1 | 2.65 | 1.18 | 0.167 | -0.677 | 1.29 | 0.988 | 1.64 | 0.294 | 0.0895 | 0.659 (inactive) |
| COc1ccc(C(O)C2C=CC3C(=O)N(C)C(=O)C3N2N(c2ccccc2)c2ccccc2)c2ccccc12 (stereo not given) | 2.54 | -0.172 | -0.278 | 0.384 | 1.41 | 0.392 | 0.419 | 1.09 | 1.07 | -0.091 (inactive) |
| COC(=O)[C@@]1(Cc2ccccc2)[C@H]2c3cc(C(=O)N(C)C)n(CCc4c[nH]c5ccc(O)cc45)c3C[C@H]2CN1C(=O)c1ccccc1 | 1.53 | 1.23 | 0.772 | -0.0969 | 1.35 | -0.0235 | -0.409 | 0.171 | 0.173 | -2.82 (inactive) |
| CC(C)NC(=O)[C@@]1(Cc2ccccc2I)c2ccccc2C(=O)N(Cc2ccccc2Cl)[C@H]1c1ccc(CO)cc1 | 2.99 | 1.2 | 0.252 | 0.443 | 1.19 | 0.566 | 1.46 | 0.443 | 0.858 | -0.577 (inactive) |
| O=C1[C@@]23C=C(Br)[C@H](C[C@@H]2COC3)[C@]12CO2 | -2.07 | -3.63 | 0.406 | -2.79 | -0.362 | -0.829 | -0.096 | -0.921 | -2.06 | -0.0914 (inactive) |
| COCCOC(=O)N1C(=O)[C@@]2(c3cc(C#CCCO)ccc31)[C@H](c1ccc(O)cc1)N1[C@H](c3ccccc3)[C@H](c3ccccc3)OC(=O)[C@H]1[C@@H]2C(=O)N1CCN(c2ncccn2)CC1 | 1.34 | 1.25 | 1.26 | 0.959 | 1 | 0.986 | 0.00649 | 0.883 | 0.932 | 0.832 (inactive) |
| CCCCN1CC=CC23O[C@@H]4/C=C\CCCOC(=O)C4[C@H]2C(=O)N(CCCCCO)[C@@H]3C1=O (stereo not given in full) | 0.688 | -1.02 | 1.31 | -0.918 | -0.803 | -0.573 | 0.897 | -1.12 | -0.595 | 0.686 (inactive) |
| C[N+](C)(C)CCCCCCNC(=O)[C@H]1C[C@H]2C(=O)N[C@@H](Cc3ccccc3)C(=O)N2[C@H]1c1cccc(OCCO)c1 | 0.357 | 0.69 | 0.118 | 0.22 | 1.16 | 1.83 | -0.585 | 1.4 | -0.046 | 0.0538 (inactive) |
| O=C(O)[C@H](Cc1ccccc1)n1cc(-c2ccccc2)nn1 | 0.347 | 0.6 | 0.218 | 0.368 | 0.571 | 0.607 | -0.469 | 0.206 | 0.651 | 0.899 (inactive) |
| CO[C@H]1O[C@H](CO)[C@@H](OC(=O)Nc2cccc(F)c2)[C@H](OC(=O)Nc2ccccc2)[C@H]1OC(=O)Nc1ccccc1 | 2.02 | 1.29 | 0.656 | 0.993 | 1.35 | 1.12 | -1.18 | 1.3 | 0.662 | 0.124 (inactive) |
| CCCC=C(CCC)[C@@H](NC(=O)OCC(C)C)c1ccccc1 | 0.665 | 1.15 | 0.172 | 0.471 | 0.978 | 0.16 | -0.138 | 0.822 | 0.126 | 0.936 (inactive) |
| O=C1C2C=CC(C(O)C=Cc3ccc([N+](=O)[O-])cc3)N(Nc3ccccc3F)C2C(=O)N1c1ccccc1 (stereo not given) | 1.41 | 1.23 | 0.545 | 0.995 | 1.11 | 0.211 | -0.607 | 0.522 | 1 | -0.252 (inactive) |
| COC(=O)[C@@]1(Cc2ccccc2)[C@H]2c3cc(C(=O)N(C)C)n(Cc4ccc(OC)c(OC)c4)c3C[C@H]2CN1C(=O)c1ccccc1 | 1.81 | 1.27 | 0.561 | 1.01 | 0.385 | -0.588 | 0.134 | 0.0922 | 0.995 | 1.29 (inactive) |
| COc1ccc(CCNC(=O)[C@@]2(c3ccc([N+](=O)[O-])cc3)CC(=O)N(CC34CC5CC(CC(C5)C3)C4)[C@@H]2c2ccc(CO)cc2I)cc1 | 1.35 | 1.17 | 0.458 | 0.478 | 1.39 | 1.37 | -1.36 | 0.881 | 0.913 | 0.641 (inactive) |
| CC(C)[Si](C#CCCCC#N)(Oc1ccccc1Br)C(C)C | 0.259 | 0.725 | 0.3 | 0.709 | 0.269 | 0.223 | -0.0477 | 0.55 | 0.327 | -0.277 (inactive) |
| CCOc1cc(C(O)C2C=CC3C(=O)N(c4ccccc4)C(=O)C3N2Nc2ccc(C(C)C)cc2)ccc1O (stereo not given) | 1.72 | 1.23 | 0.543 | 0.963 | 1.03 | 0.0704 | 0.898 | 0.135 | 1.3 | 0.12 (inactive) |
